In the library only some 7.9% were active in any assay of this set; here they are far more common.
HCV inh: inhibitors of hepatitis C virus infection; Huh7.5.1 HCVcc-Cre infection, luciferase reporter, 44 h; Potency, µM (series often up to 41.8 µM), inactives show top-dose activity change, negative = inhibition, usual class: inhibitors; 340,000 compounds, 3.4% hits; active = well fitted inhibition curve with a large enough effect; inconclusive = small, poorly fitted or top-dose-only effect, or another doubt; inactive = no such curve, though single readings can be large or run the other way; note: potency is the fitted concentration of half-maximal effect
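Infectious HCVcc-Cre (~0.5 moi) was added to cells just after compound, with cells seeded 4 h earlier at 1,000 per well. Luciferase activity after 44 h culture reported infection; substrate was incubated 15 min at room temperature before reading.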
FMDV antiviral: foot and mouth disease virus antiviral activity. FMDV antiviral cell-based qHTS. Potency, µM (doses to about 57.9 µM), without a hit: at the highest dose activity change, negative = inhibition, hits mostly inhibitors. 410,000 compounds, 1.2% hits; calls by dose curve; tested in HEK293T cells; note: read-out not given here; potency is the fitted concentration of half-maximal effect; nearly all actives have a fitted effect of over 45% in size
MARV entry inh: Marburg virus entry inhibition. Marburg virus pseudotyped entry inhibition, cell reporter. Potency, µM (titrated, usually from 37.8 µM), for inactives: at the highest dose activity change, negative = inhibition, actives largely listed as inhibitors. 300,000 compounds, 1.8% hits; calls by dose curve; tested in HEK293 cells; note: potency is the fitted concentration of half-maximal effect
LASV entry inh: inhibitors of Lassa virus binding or cell entry; Potency, µM (doses to about 37.9 µM), for the others: top-dose activity change, negative = inhibition, actives largely listed as inhibitors; 300,000 compounds, 1.2% hits; Lassa virus pseudotype entry inhibition, cell reporter; calls by dose curve; tested in HEK293 cells; note: potency is the fitted concentration of half-maximal effect; nearly all actives have a fitted effect of over 50% in size
HCMV antiviral: blocks human cytomegalovirus replication; HFF cells, HCMV-luciferase reporter, 72 h; hits give low values; activity change, negative = inhibition, % at 57.5 µM; 410,000 compounds, 4.5% hits; in the data active = activity change below about -60%; inconclusive = no clear call, values can overlap the other calls; inactive = above about -39%
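Inhibition of viral replication was scored as loss of reporter luminescence in HFFs infected with HCMV-luciferase (MOI 1 PFU/cell) for 72 h; compounds tested at 2 doses, normalized to buffer and Salinomycin controls.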
* marks the source's active call; other numbers are inactive results; ? = inconclusive; . = not tested or not shown; [ ] = dose if it differs, or a comment. % is set by controls: 0 for no effect and ±100 for the full control effect.

SMILES	HCV inh	FMDV antiviral	MARV entry inh	LASV entry inh	HCMV antiviral
CCOC(=O)c1ccc(NC(=S)N(CCCN2CCCC(C)C2)Cc2ccco2)cc1 (centres undefined)	10µM*	16%	?	?	-29
Nc1nc(N)c2cc(Sc3ccc(Cl)cc3)ccc2n1	.	-18%	.	.	-77*
COc1ccc(-c2cnnc(N/N=C/c3ccc(O)c(OC)c3)n2)cc1	?	-19%	?	5.8µM*	?
CCOC(=O)c1sc2nc(C)nc(N3CCCCC3C)c2c1C (centres undefined)	-29%	-13%	?	0%	-73*
CCCCn1c(O)c(C(CC)=Nc2ccc(OCC)cc2)c(=O)[nH]c1=O	?	?	-3%	0.33µM*	-34
C=C1C[C@H]2[C@@H]3C=C(C)C4=CC(=O)CC[C@]4(C)[C@H]3CC[C@]2(C)[C@@]1(OC(C)=O)C(C)=O	?	?	.	.	-18
c1ccc(-c2ccccc2OCCCN2CCCC2)cc1	-23%	-20%	5.6µM*	?	-3
COc1ccc(Cl)cc1S(=O)(=O)N1CCCC(C(=O)NCc2ccccc2)C1 (centres undefined)	-16%	-25%	-28%	2%	11
O=C(Nc1ccccc1)c1cc(C2CCCN(C(=O)CCc3ccccc3)C2)on1 (centres undefined)	.	31%	.	.	-18
CC(C)Oc1ccc(C(=O)Nc2cccc(S(=O)(=O)N3CCCC3)c2)cc1	2.8µM*	-6%	?	?	?
O=C1N(Cc2ccccc2)c2ccccc2C1(O)c1c[nH]c2ccccc12 (centres undefined)	.	-20%	-24%[46.1 µM]	-17%[46.1 µM]	15
O=C(CN1C(=O)CSc2ccc(S(=O)(=O)N3CCCC3)cc21)NCc1ccccc1Cl	.	5%	.	-9%[46.1 µM]	1
O=C(c1ccc2c(c1)N(Cc1ccc(Cl)cc1)C(=O)c1ccccc1S2(=O)=O)N1CCN(c2ccccn2)CC1	.	-24%	-5%[46.1 µM]	2%[46.1 µM]	-19
CC(C)CCN1C(=O)N(c2ccccc2)C(=O)C1CC(=O)Nc1ccc(Cl)cc1 (centres undefined)	.	28%	.	-15%[46.1 µM]	-27
CC(=O)Nc1ccc2nc(SCCOc3ccccc3)sc2c1	.	10%	-20%[46.1 µM]	-10%[46.1 µM]	-78*
Clc1ccccc1OCCCCN1CCCCC1	?	-19%	.	.	27
CC1(C(=O)Nc2nccs2)CCN1C(=O)CC(c1ccccc1)c1ccccc1 (centres undefined)	.	0%	.	.	-102*
COC(=O)N1C2CC(=O)O[C@H]3c4cc5c(cc4[C@]1(C)[C@@]3(Br)c1ccccc12)OCO5	.	.	8%[14.2 µM]	.	.
Nc1nc(SCc2ccc([N+](=O)[O-])cc2)c2ncn([C@@H]3O[C@@H](CO)[C@@H](O)[C@H]3O)c2n1	.	.	-5%	.	.
COc1ccc2ccc(=O)oc2c1CC(=O)C(C)C	4.5µM*	-10%	.	.	1
Cc1ccc(C2c3cccn3CCN2S(=O)(=O)c2ccc([N+](=O)[O-])cc2)cc1 (centres undefined)	.	-22%	.	?	-17
O=C(NC(=S)N1CCCC(C(F)(F)F)C1)c1ccc(F)cc1 (centres undefined)	9%	3%	5%[46.1 µM]	-14%[46.1 µM]	-66*
O=S(=O)(c1ccc(NC(=S)NN=C(Cc2ccccc2)Cc2ccccc2)cc1)N1CCOCC1	10µM*	0%	12%[46.1 µM]	?	-33
CCOC(=O)c1sc2ccccc2c1OC(=O)c1ccc(C)cc1	14%	15%	-26%	4.5µM*	.
Cc1ccccc1/C=C\c1nc2ccccc2c(=O)[nH]1	10µM*	25%	?	?	47
SMILES	HCV inh	FMDV antiviral	MARV entry inh	LASV entry inh	HCMV antiviral
CCOc1cc2[nH]c(=O)n(CCCC(=O)N3CCN(c4cccc(Cl)c4)CC3)c(=O)c2cc1OCC	.	?	.	-16%[46.1 µM]	-24
COC(=O)c1ccc(NC(=O)COC(=O)COc2cccc3c2OC(C)(C)C3)cc1	12%	-19%	.	.	7
Cc1ccccc1NC(=O)CCS(=O)(=O)c1cccc2nonc12	10%	11%	1%[46.1 µM]	-8%[46.1 µM]	23
O=C(O)/C=C/c1ccc(S(=O)(=O)Nc2ccc(OCc3ccccc3)cc2)cc1	16%	3%	.	.	-27
COc1ccccc1OCC(=O)NNC(=O)C1CCN(c2ncnc3sc(C)c(C)c23)CC1	11µM*	18µM*	.	.	-29
CC(C)OCCCn1c(=O)c2ccccc2n2c(CCC(=O)N3CCN(c4ccccn4)CC3)nnc12	?	-21%	.	.	-32
CC(C)c1cc(Br)ccc1OCCN1C(=O)NC(C)(C)C1=O	-1%	-12%	.	.	-61*
CCOc1cc(CNC(CC)CO)ccc1OCC(=O)Nc1cccc(C(F)(F)F)c1 (centres undefined)	1.1µM*	-24%	.	.	-37
COc1ccc(N2C(=O)/C(=C/c3cccs3)C(=O)NC2=S)cc1	-25%	25µM*	16%[46.1 µM]	3%	-31
CC(=O)N1CCc2cc(S(=O)(=O)CCC(=O)NCc3ccc(F)cc3)ccc21	-26%	-23%	.	.	-61*
C/C(=N\Nc1nc2ccccc2s1)c1cccs1	-26%	-45%	?	6.5µM*	-22
CN(C)S(=O)(=O)c1ccc(C(=O)Nc2nc(-c3cccs3)cs2)cc1	10µM*	?	.	.	-81*
C=CCNc1ncnc2c1[nH]c1ccc(Cl)cc12	?	?	?	10µM*	-97*
COc1ccc(OC)c(Nc2nc(NCCC(C)C)nc(N)c2[N+](=O)[O-])c1	?	?	?	-43%	?
CCOc1ccc(Cl)cc1CSc1ncn[nH]1	?	-25%	?	-6%	-68*
CCc1nnc2c3ccccc3nc(Nc3ccc(C(C)=O)cc3)n12	.	-7%	.	-2%[46.1 µM]	-19
C=CCn1c(C)cc(C(=O)COC(=O)/C=C/c2cccc(OC)c2)c1C	13µM*	-5%	.	.	?
Cc1cccc2c1nc(-c1ccccc1)n1cnnc21	-2%	?	14%	0%	-69*
O=c1c2ccccc2ncn1-c1ccc(Cl)cc1Cl	-19%	-21%	.	.	-21
CN(C)S(=O)(=O)c1ccc(N2CCCC2)c(C(=O)Nc2nc(-c3cc(F)ccc3F)cs2)c1	?	-13%	-30%	0%	34
COc1ccccc1N1CCN(C(=O)c2sc3nc(-c4ccc(F)cc4)cn3c2C)CC1	4.5µM*	0%	-3%	.	-61*
CCOC(=O)Nc1cccnc1Sc1ccc(Cl)cc1	1%	-3%	-12%[46.1 µM]	20%[46.1 µM]	-10
COc1ccccc1[C@H]1/C(=C(\O)c2ccc(C)cc2)C(=O)C(=O)N1Cc1ccco1	.	.	-1%[46.1 µM]	.	.
CCc1ccc(NC(=O)C2CCN(C(=O)N3CC(CC)Oc4ccccc43)CC2)cc1 (centres undefined)	.	?	.	-10%[46.1 µM]	64
CCOC(=O)CCCCCC(=O)Nc1ccc2c(c1)CC(=O)N([C@H](C)CO)C[C@@H](C)[C@H](CN(C)Cc1ccc3c(c1)OCO3)O2	16%	-16%	.	.	18
Cc1cccc(CS(=O)(=O)c2ncc(Cl)c(C(=O)NCc3ccc4c(c3)OCO4)n2)c1	1%	32µM*	.	.	-78*
Cc1onc(-c2ccccc2Cl)c1C(=O)NCc1ccccc1F	6%	-8%	.	.	11
C=CCC1C=CCC(CC=C)N1C(=O)c1ccccc1[N+](=O)[O-] (centres undefined)	18µM*	-23%	?	?	-24
c1ccc(C(c2nnnn2Cc2cccs2)N2CCN(C3CCCC3)CC2)cc1 (centres undefined)	-3%	-13%	?	-18%	-7

From PubChem
